Among all 52,000 compounds or so, about 4,300 (8.3%) were called active. The full list was thinned out, with actives kept by preference. A number with no mark means an inactive call. No stated cut-off is given here; in the data, active means survival mostly below about 52% (no sharp cut-off); inactive means mostly above about 56%.

In the assay the test system is DeltatarO mutant. The assay is described as follows: growth inhibition of S. aureus wild type versus tarO mutant, primary screen, teichoic acid synthesis inhibitors, RN4220, OD600 (AID 463173). To be noted: OD600, 18 h, stronger effect = lower value, screened at 18.75 µg/mL (by protocol).
Turning to `Cc1ccc(CN2c3ccccc3-c3nc(SCC(=O)Nc4c(C)cc(C)cc4C)ncc3S2(=O)=O)cc1`, the survival is 128%.

In the case of `CC(=O)c1c(C)n(-c2ccc(C)cc2)c2ccc(OC(=O)COc3ccccc3)cc12`, the survival is 62%.

Regarding `CCc1ccc(NC(=O)C(=O)NCCc2csc(-c3ccc(C(F)(F)F)cc3)n2)cc1`, the survival was 99%.

Turning to `O=C1CC(c2nc3ccccc3n2CCC2CCCCC2)CN1c1ccccc1Cl` (stereo not drawn), the survival is 21% (active).

`COc1ccc(-n2nc(C(=O)N3CCN(c4ccc(F)cc4)CC3)c3c4ccccc4n(C)c3c2=O)cc1`: the survival was 69%.

In the case of `COc1ccc(-c2noc(CCC(=O)Nc3ccccc3Cl)n2)cc1OC`, the survival is 97%.

In the case of `CCN(CC)Cc1c(NC(=O)c2ccc(OC)cc2)sc2c1CCCC2`, the survival was 71%.

With `CCOC(=O)c1c(C)[nH]c(C)c1S(=O)(=O)N1CCC(C(=O)Nc2ccc(C)c(Cl)c2)CC1`, the survival is 79%.

Consider `O=C1N(Cc2ccccc2)c2ccccc2C1(O)c1c[nH]c2ccccc12` (stereo not drawn), for which the survival was 55%.

Consider `COc1cccc2c1cc1c(=O)n(CC(=O)N3CCN(c4cc(Cl)ccc4C)CC3)nc(C)n12`, for which the survival is 74%.

As to `Cc1ccc(N2CC(NC(=O)C3CCCC3)CC2=O)cc1C` (stereo not drawn), the survival is 103%.

Take `COc1ccc(C(=O)Nc2ccc(-c3nnc4n3CCCCC4)cc2)cc1OC`: the survival was 57%.

Turning to `CCOc1ccc(C(=O)NCCc2sc(-c3ccc(C)cc3)nc2C)cc1`, the survival is -1% (active).

Consider `Cc1cccc(NC(=O)c2oc3ccccc3c2NC(=O)c2cc(=O)c3ccccc3o2)c1`, for which the survival is 73%.

As for `Cc1ccc2occ(CC(=O)Nc3ccc(S(=O)(=O)N4CCCC(C)C4)cc3)c2c1` (stereo not drawn), the survival was 58%.

For the compound `COc1cccc(NC(=O)C2CCCN2S(=O)(=O)c2ccc3c(c2)n(C)c(=O)c(=O)n3C)c1` (stereo not drawn), the survival is 87%.

As to `CCC(C)NC(=O)Cn1c(=O)n(Cc2ccc(C(=O)NCc3ccccc3OC)cc2)c(=O)c2ccccc21` (stereo not drawn), the survival is 84%.

On to `CC(=O)Nc1c(C)nn(-c2ccccc2)c1N1CCC(C(=O)Nc2cc(F)ccc2F)CC1`, for which the survival is 79%.

For `CCN(Cc1ccccc1)C(=O)Cn1c(=O)n(-c2ccc(Cl)cc2)c(=O)c2c(C)c(C)sc21`, the survival was 76%.

As to `COc1ccc(CCNC(=O)CCc2c(C)nc3c4cccnc4nn3c2C)cc1OC`, the survival is 87%.

With `CC(=O)N1CCc2cc(S(=O)(=O)NC(CC(C)C)C(=O)NCCc3ccccc3)ccc21` (stereo not drawn), the survival is 78%.

Turning to `CC(C(=O)c1ccccc1)n1cnc2ccccc2c1=O` (stereo not drawn), the survival is 104%.

For the compound `COc1c(C)cccc1C(=O)Nc1ccc(Cl)c(-c2nc3cc(C)ccc3o2)c1`, the survival is 6% (active).

For the compound `Cc1ccc2c(c1)-c1c(cnn1CC(=O)N1CCN(c3cccc(C(F)(F)F)c3)CC1)CO2`, the survival is 50%.

Regarding `Cc1cc(C)cc(OC(C)C(=O)Nc2c(C(=O)c3ccccc3)oc3ccccc23)c1` (stereo not drawn), the survival was 17% (active).

Take `COc1ccccc1OCc1nnc(SCC(=O)N(C)C)o1`: the survival was 52%.

In the case of `O=C(Nc1nccs1)c1ccc(-c2ccc(Cl)cc2)o1`, the survival is 35% (active).

For the compound `COc1ccc(C)cc1Nc1c2c(nc3ccccc13)CCC2`, the survival was 85%.

For the compound `COC(=O)CN1C(=O)CSc2ccc(S(=O)(=O)Nc3c(C)cc(C)cc3C)cc21`, the survival is 101%.

`Cc1c(C(=O)NCc2ccccc2Br)oc2ccc3c(c12)C(=O)CC(C)(C)O3`: the survival was 83%.

As for `Cc1ccc(-n2nc(C(=O)N3CCN(c4ccccc4)CC3)c(=O)n(C)c2=O)cc1`, the survival is 124%.

Consider `CCOc1ccccc1NC(=O)C(C)N(c1ccccc1)S(C)(=O)=O` (stereo not drawn), for which the survival is 91%.

On to `COC(=O)c1ccccc1NC(=O)Cn1nc(C(F)(F)F)c2c1CCCC2`, for which the survival was 5% (active).

Regarding `Cc1ccc(NC(=O)C(=O)NCC(c2cccnc2)N2CCN(c3ccccc3F)CC2)cc1Cl` (stereo not drawn), the survival was 73%.

On to `O=C(NCc1ccccc1)c1ccc(CSc2nc3cccnc3n2Cc2cccc(F)c2)cc1`, for which the survival was 101%.

`COc1ccc(-n2nc3cc(C)c(NC(=O)c4ccc(-c5ccc(Cl)cc5)o4)cc3n2)cc1`: the survival was 45%.

Consider `Cc1ccc2[nH]c(=O)c3cc(C(=O)NCCCN4CCC(C)CC4)sc3c2c1`, for which the survival is 85%.

For the compound `Cc1ccc(S(=O)(=O)Cn2nnnc2CN(Cc2ccco2)Cc2cccs2)cc1`, the survival was 61%.

Turning to `Cc1c(Cl)cccc1NC(=O)c1cc(-c2cccs2)on1`, the survival was 66%.

In the case of `c1ccc(-c2cc3ccsc3s2)cc1`, the survival is 99%.

Consider `CCOc1ccc(NC(=O)CSc2ccc3ccccc3n2)cc1`, for which the survival was 67%.

For the compound `COc1ccc(-c2nc(C(=O)Nc3cccc(C(C)=O)c3)nn2-c2ccc(Cl)cc2)cc1`, the survival is 99%.

Consider `Oc1ccccc1-c1nc(/C=C/c2ccccc2Cl)nn1-c1ccccc1`, for which the survival was 14% (active).

As for `Cc1ccc(NC(=O)c2cc(S(=O)(=O)NC3CCCCC3)ccc2F)cc1Cl`, the survival is -5% (active).

For `CCN(C(=O)c1cc2c(=O)oc3ccccc3c2s1)c1cccc(C(F)(F)F)c1`, the survival is 145%.

Regarding `CC(C)Cn1c(=O)c2ccccc2n2c(CCC(=O)NC(C)c3ccccc3)nnc12` (stereo not drawn), the survival was 87%.

`Cc1ccc(N2CCN(S(=O)(=O)c3cc(Br)cc4c3N(C(=O)C3CC3)CC4)CC2C)cc1` (stereo not drawn): the survival was 70%.

Take `CC(C)(C)c1ccc(C(=O)N2CCC(c3noc(-c4ccc(S(=O)(=O)N5CCCC5)cc4)n3)CC2)cc1`: the survival is 89%.

With `Cc1ccc2nc(CSc3nnc(NC(=O)COc4ccccc4)s3)cc(=O)n2c1`, the survival is 67%.

As for `CC(C)c1cnc2c(c1SCC(=O)Nc1cccc(F)c1)c(=O)n(C)c(=O)n2C`, the survival was 81%.

In the case of `CCOc1ccc(-c2nc(SCC(=O)c3ccccc3)n[nH]2)cc1`, the survival is 179%.

As for `CS(=O)(=O)n1c(=O)sc2ccccc21`, the survival is 99%.

Consider `O=C(NCc1nc2ccccc2[nH]1)c1c(F)cccc1F`, for which the survival was 56%.

As to `CCOC(=O)c1cccc(NC(=O)CCS(=O)(=O)c2ccc3c(c2)CC(=O)N3C)c1`, the survival was 102%.

On to `COc1ccc(C(=O)Nc2cccc(-c3nc4cccnc4s3)c2C)c(OC)c1`, for which the survival is 103%.

On to `O=C(CSc1nc2c(c(=O)[nH]1)CCCC2)Nc1ccc(Br)cc1`, for which the survival is 58%.

Consider `CCOc1ccc(N2C(=O)N(Cc3ccc(C)cc3C)c3ccccc3S2(=O)=O)cc1`, for which the survival was 94%.

As to `O=C(Nc1ccc(C(F)(F)F)cc1)N1CCC(N2CCCCC2)CC1`, the survival was 108%.

On to `COc1ccc(N2CCN(CCCNC(=O)c3c(C)nn(-c4ccc(F)cc4)c3-n3cccc3)CC2)cc1`, for which the survival is 71%.

For the compound `COc1ccc(Cn2c(=O)n(-c3ccc(C)cc3)c(=O)c3c2c2cc(C)ccc2n3C)cc1`, the survival is 100%.

Turning to `O=C(NCCc1nc2ccccc2n1CCOc1ccc(Cl)cc1)C1CCCCC1`, the survival is 36% (active).

For the compound `Cc1ccc(N2CC(NC(=O)CCc3ccccc3)CC2=O)cc1` (stereo not drawn), the survival was 20% (active).

As for `CC(NC(=O)c1ccc2c(c1)N(Cc1ccc(Cl)cc1)C(=O)c1ccccc1S2(=O)=O)c1ccccc1` (stereo not drawn), the survival is 90%.

For the compound `CC(C)Oc1ccc(C(=O)N(Cc2ccc(N(C)C)cc2)Cc2ccco2)cc1`, the survival is 59%.

As for `COc1ccc(Cl)cc1NC(=O)N1CCC(CN2CCCCCC2)CC1`, the survival was 79%.

As for `CCN1c2ccccc2-c2nc(SCC(=O)NCc3ccc(C)cc3)ncc2S1(=O)=O`, the survival is 105%.

Regarding `CC(C)CC(=O)Nc1nnc2n1CCS2`, the survival was 99%.

Regarding `CCOc1ccc(CN2C(=O)C(=O)c3cccc(C)c32)cc1OC`, the survival was 118%.

For `Cc1ccc(C2CCN(C(=O)Nc3ccc(Cl)c(Cl)c3)C2)cc1` (stereo not drawn), the survival was 20% (active).

In the case of `CCc1cnc2c(c1SCc1cc(OC)cc(OC)c1)c(=O)n(C)c(=O)n2C`, the survival was 75%.

Take `O=C(CSc1ncc2c(n1)-c1ccc(Cl)cc1N(Cc1ccccc1)S2(=O)=O)Nc1ccc(F)c(F)c1`: the survival was 131%.

For `COc1ccccc1NC(=O)c1nc(SCc2ccc(F)cc2)ncc1Cl`, the survival is 77%.

Turning to `CCN(CC)CCNc1ncnc2c1cnn2-c1cc(Cl)ccc1C`, the survival was 77%.

Take `O=C(c1ccc2c(c1)CCN2S(=O)(=O)c1ccc(Cl)cc1)N1CCN(c2ccccc2)CC1`: the survival is 58%.

Take `COCC(=O)NC1CCN(Cc2nnnn2Cc2ccc3c(c2)OCO3)CC1`: the survival is 87%.

On to `CCC1CCCCN1C(=O)CCS(=O)(=O)c1cc2c(cc1C)NC(=O)CO2` (stereo not drawn), for which the survival was 81%.

With `O=C(CN1C(=O)CCSc2ccccc21)Nc1ccccc1F`, the survival was 85%.

Regarding `N#CC(C#N)=Cc1cn(CCOc2ccc3c(c2)OCO3)c2ccccc12`, the survival was 98%.

On to `CCOc1ccccc1NC(=O)c1ccc2c(Cl)c3c(nc2c1)CCC3`, for which the survival is 82%.

With `Cc1ccc2c(c1)c1c3n2CCN(C(=O)c2cccc(C(F)(F)F)c2)C3CCC1` (stereo not drawn), the survival was 14% (active).

As for `Cc1ccc2nc(N3CCN(c4cccc(C)c4C)CC3)c3nncn3c2c1`, the survival is 39% (active).

Take `CCc1ccc(NC(=O)Cn2nnc(C(=O)NCCc3ccccc3)c2N)cc1`: the survival was 99%.

Turning to `COc1ccc(OC)c(-c2noc(N3CCN(c4cccc(C(F)(F)F)c4)CC3)n2)c1`, the survival was 124%.

As for `O=C1OCCC1Sc1nc2ccccc2n1Cc1ccccc1` (stereo not drawn), the survival is 73% (active).

Turning to `CCCCn1c(SCC(=O)NCCCOC)nc2c(sc3ccccc32)c1=O`, the survival is 128%.

Turning to `Cc1ccc(NC(=O)c2cnc(SCC(=O)Nc3cc(C)on3)n(C)c2=O)cc1`, the survival is 88%.

Consider `Cc1ccc2c(c1)c(=O)c(C(=O)c1ccc3c(c1)OCO3)cn2Cc1cccc(F)c1`, for which the survival was 66%.

Regarding `COc1ccc(C)cc1NC(=O)CC1NCCNC1=O` (stereo not drawn), the survival is 76% (active).

Regarding `Cc1ccc(CNC(=O)CSCc2nc(-c3cccc(C)c3)oc2C)cc1`, the survival was -5% (active).

For `CCOC(=O)CSc1nc2sc3c(c2c(=O)n1Cc1ccccc1)CC(C)CC3` (stereo not drawn), the survival was 64%.

Turning to `CCOC(=O)c1cccc(NC(=O)CCNS(=O)(=O)c2cccc3nonc23)c1`, the survival is 46% (active).

For the compound `Cn1c(=O)c2cc(C(=O)N3CCN(c4ccc(Cl)cc4)CC3)sc2c2ccccc21`, the survival was 56% (active).

As for `Cc1ccc(OCC(=O)Nc2nnc(S(=O)(=O)N3CCc4ccccc43)s2)cc1`, the survival was 13% (active).
